PubChem BioAssay (EPA / NIEHS)
“And” between values parts separate entries of the source, which are not always exact repeats. Equal entries are not always repeated. The source made the active and inactive calls. How the source made its calls: active means hit-call score of the fitted dose curve at least 0.9, where 1 is the maximum; inactive means score below 0.9.

Tests used:
[1] = ATG_CRE_CIS: Attagene CIS-FACTORIAL HepG2 Assay for human cAMP Responsive Element (CRE) binding protein 3 (AID 2282926); settings: HepG2 CRE cis-reporter, Attagene multiplexed mRNA; actives raise or lower the signal
How it was run: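 Induced reporter mRNA from a CRE cis element, measured in HepG2 among many multiplexed units at 24 h. Detection used RT-PCR plus capillary electrophoresis of fluorescent fragments; DMSO served as negative control.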

[2] = biological target: CCAAT/enhancer-binding protein beta (Homo sapiens) (UniProt P17676); assay: ATG_C_EBP_CIS: Attagene CIS-FACTORIAL HepG2 Assay for human CCAAT/Enhancer Binding Protein (C/EBP) beta (AID 2282927); settings: HepG2 Attagene cis-factorial transcription factor reporter; actives raise or lower the signal
Chain of CCAAT/enhancer-binding protein beta (Homo sapiens) (P17676 whole entry, looked up): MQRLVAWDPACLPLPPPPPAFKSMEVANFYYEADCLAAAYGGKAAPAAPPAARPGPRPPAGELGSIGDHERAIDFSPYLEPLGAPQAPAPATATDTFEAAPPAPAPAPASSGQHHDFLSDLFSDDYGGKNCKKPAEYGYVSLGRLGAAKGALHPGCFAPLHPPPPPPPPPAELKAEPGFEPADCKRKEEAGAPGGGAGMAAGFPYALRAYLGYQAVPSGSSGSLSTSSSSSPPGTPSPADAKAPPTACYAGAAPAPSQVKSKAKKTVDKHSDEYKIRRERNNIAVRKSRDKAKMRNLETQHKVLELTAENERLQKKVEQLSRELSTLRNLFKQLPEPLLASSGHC
How it was run: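 RT-PCR/capillary electrophoresis fluorescence of reporter mRNA, 24 h post-dose, in HepG2 cells carrying transfected cis-promoter reporter units. Bidirectional curve fitting against DMSO baseline captures gain or loss of signal.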

[3] = ATG_CMV_CIS: Attagene CIS-FACTORIAL HepG2 Assay for human CMV (Internal Marker) (AID 2282928); settings: HepG2 CMV promoter reporter, transcription factor profiling; actives raise or lower the signal;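 further: endpoint acts as a background internal control marker rather than a target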
How it was run: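 Readout: fluorescent reporter cDNA fragments separated by capillary electrophoresis after RT-PCR and HpaI cut. Cells: HepG2 carrying transfected cis-promoter reporter constructs, dosed 24 h. Endpoint serves as background internal-marker control, fit bidirectionally versus DMSO.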

[4] = ATG_DR4_LXR_CIS: Attagene CIS-FACTORIAL HepG2 Assay for human Liver X Receptor (LXR), DR4 submotif (AID 2282929); settings: HepG2 Attagene DR4 cis-reporter, mRNA transcription; actives raise or lower the signal
How it was run: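 Total RNA from 24 h-treated, MRTU-transfected HepG2 cells underwent reverse transcription, PCR, fluorescent primer extension and restriction digestion before capillary electrophoresis. Both increases and decreases in reporter signal were fitted against DMSO.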

[5] = biological target: Aryl hydrocarbon receptor (Homo sapiens) (UniProt P35869); assay: ATG_Ahr_CIS: Attagene CIS-FACTORIAL HepG2 Assay for human Aryl Hydrocarbon Receptor (Ahr) (AID 2282930); settings: HepG2 AhR cis-factorial reporter transcription; actives raise or lower the signal
Chain of Aryl hydrocarbon receptor (Homo sapiens) (P35869 whole entry, looked up): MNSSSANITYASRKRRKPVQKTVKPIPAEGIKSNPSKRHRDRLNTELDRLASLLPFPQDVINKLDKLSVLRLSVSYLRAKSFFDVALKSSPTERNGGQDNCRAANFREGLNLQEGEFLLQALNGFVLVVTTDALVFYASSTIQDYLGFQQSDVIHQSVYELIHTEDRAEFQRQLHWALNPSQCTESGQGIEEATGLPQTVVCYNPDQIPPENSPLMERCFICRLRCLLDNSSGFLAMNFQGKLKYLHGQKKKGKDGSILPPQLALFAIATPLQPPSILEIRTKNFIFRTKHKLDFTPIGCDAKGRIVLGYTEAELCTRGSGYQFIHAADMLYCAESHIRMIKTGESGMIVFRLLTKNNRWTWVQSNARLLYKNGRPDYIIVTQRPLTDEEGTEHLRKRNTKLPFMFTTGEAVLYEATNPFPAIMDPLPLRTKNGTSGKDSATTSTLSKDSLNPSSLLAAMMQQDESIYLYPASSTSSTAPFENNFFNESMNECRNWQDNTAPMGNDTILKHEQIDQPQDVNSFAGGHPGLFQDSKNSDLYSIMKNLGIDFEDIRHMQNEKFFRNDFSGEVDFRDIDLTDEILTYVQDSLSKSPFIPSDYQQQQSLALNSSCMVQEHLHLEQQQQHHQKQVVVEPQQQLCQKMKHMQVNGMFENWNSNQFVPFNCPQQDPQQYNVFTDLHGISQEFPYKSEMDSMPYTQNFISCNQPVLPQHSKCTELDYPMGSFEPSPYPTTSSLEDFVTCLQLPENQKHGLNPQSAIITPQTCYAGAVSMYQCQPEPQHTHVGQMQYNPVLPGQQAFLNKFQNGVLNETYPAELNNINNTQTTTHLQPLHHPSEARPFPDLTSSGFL
How it was run: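 HepG2 cells transiently transfected with cis-element-driven multiplexed reporter transcription units; endogenous transcription factor activity measured as reporter mRNA 24 h after dosing. RT-PCR, 6-FAM labelling, HpaI digestion, capillary electrophoresis; bidirectional fitting versus DMSO baseline.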

[6] = ATG_AP_1_CIS: Attagene CIS-FACTORIAL HepG2 Assay for human Activator Protein 1 (AP-1) (AID 2282931); settings: HepG2 Attagene cis-factorial AP-1 reporter mRNA; actives raise or lower the signal
How it was run: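 HepG2, transient cis-reporter transfection; 24 h; readout RT-PCR/CE fluorescence; DMSO baseline, gain and loss fitted.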

[7] = ATG_BRE_CIS: Attagene CIS-FACTORIAL HepG2 Assay for human Bone Morphogenetic Protein (BMP) Response Element (BRE) (AID 2282933); settings: HepG2 BMP response element reporter, Attagene transcription factor profiling; actives raise or lower the signal
How it was run: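 HepG2 cells transiently transfected with multiplexed cis-element reporter units were dosed with chemical for 24 h. Reporter mRNA was measured by RT-PCR with fluorescent labelling, HpaI digestion and capillary electrophoresis; bidirectional fitting relative to DMSO.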

[8] = biological target: Retinoic acid receptor alpha (Homo sapiens) (UniProt P10276); assay: ATG_DR5_RAR_CIS: Attagene CIS-FACTORIAL HepG2 Assay for human Retinoic Acid Receptor Alpha (RARE), DR5 submotif (AID 2282934); settings: HepG2 Attagene cis-factorial RARE DR5 reporter, mRNA; actives raise or lower the signal;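 on AC50: reporter responds to endogenous RAR alpha beta and gamma in HepG2 not RARA alone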
Chain of Retinoic acid receptor alpha (Homo sapiens) (P10276 whole entry, looked up): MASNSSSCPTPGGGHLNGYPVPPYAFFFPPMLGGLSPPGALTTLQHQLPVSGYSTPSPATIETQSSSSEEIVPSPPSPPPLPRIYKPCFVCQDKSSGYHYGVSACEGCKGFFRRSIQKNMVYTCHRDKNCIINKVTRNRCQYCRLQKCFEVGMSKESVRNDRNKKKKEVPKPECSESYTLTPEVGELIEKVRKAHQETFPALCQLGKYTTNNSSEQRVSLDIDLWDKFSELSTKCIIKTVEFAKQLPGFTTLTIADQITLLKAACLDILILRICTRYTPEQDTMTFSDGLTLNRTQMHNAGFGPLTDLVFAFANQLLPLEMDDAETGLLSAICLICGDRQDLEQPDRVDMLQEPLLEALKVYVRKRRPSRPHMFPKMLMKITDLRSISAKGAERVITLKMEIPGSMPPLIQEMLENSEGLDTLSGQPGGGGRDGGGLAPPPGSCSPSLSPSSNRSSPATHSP
How it was run: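 HepG2 cells transiently transfected with multiplexed reporter units under cis (DR5 RARE) promoters, so endogenous transcription factor activity is measured. After 24 h compound exposure, reporter mRNA is quantified by RT-PCR with fluorescent labelling and capillary electrophoresis; bidirectional fitting versus DMSO.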

[9] = biological target: Transcription factor E2F1 (Homo sapiens) (UniProt Q01094); assay: ATG_E2F_CIS: Attagene CIS-FACTORIAL HepG2 Assay for human E2F Transcription Factor 1 (AID 2282935); settings: HepG2 Attagene cis-reporter, E2F reporter RNA transcripts; actives raise or lower the signal
Chain of Transcription factor E2F1 (Homo sapiens) (Q01094 whole entry, looked up): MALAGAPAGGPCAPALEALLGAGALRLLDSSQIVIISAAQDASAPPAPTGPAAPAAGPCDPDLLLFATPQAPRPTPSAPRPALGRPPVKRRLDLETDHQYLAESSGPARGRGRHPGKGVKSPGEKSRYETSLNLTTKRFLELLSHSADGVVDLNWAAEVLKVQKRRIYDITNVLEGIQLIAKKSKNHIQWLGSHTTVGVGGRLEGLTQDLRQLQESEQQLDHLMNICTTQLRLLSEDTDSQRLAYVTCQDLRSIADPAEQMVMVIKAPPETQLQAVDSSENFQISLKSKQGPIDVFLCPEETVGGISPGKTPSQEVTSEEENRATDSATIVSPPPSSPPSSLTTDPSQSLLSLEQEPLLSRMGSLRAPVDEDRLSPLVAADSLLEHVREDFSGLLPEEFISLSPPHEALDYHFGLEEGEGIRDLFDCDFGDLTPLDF
How it was run: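 First, HepG2 cells were transfected with reporter transcription units. Next, they were dosed for 24 h. Then RNA was isolated, converted to cDNA, PCR-amplified, FAM-labeled, HpaI-digested and analyzed by capillary electrophoresis.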

[10] = ATG_AP_2_CIS: Attagene CIS-FACTORIAL HepG2 Assay for human Activator Protein 2 (AP-2) (AID 2282932); settings: HepG2 AP-2 cis-reporter, Attagene transcription factor profiling; actives raise or lower the signal
How it was run: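 Cells (HepG2) transfected with promoter-driven reporter constructs, treated 24 h. Total RNA reverse-transcribed, reporter cDNA PCR-amplified, FAM-labelled by primer extension, digested, resolved by capillary electrophoresis. Activity fitted both directions versus DMSO.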

Measured: AC50

CC(C)(C)c1csc(-c2cc3cc(OCc4ccccc4CC(=O)O)ccc3o2)n1
inactive: [2] | [5] | [8] | [9]
active: [1] 54.3 µM | [3] 33.4 µM | [4] 4.56 µM | [6] 33.4 µM | [7] 57.6 µM

O=CCCCC=O
inactive: [1] | [2] | [3] | [4] | [7]

COc1ccc2cc(S(=O)(=O)N[C@H](CC(=O)N[C@H](Cc3ccc(CN4[C@H](C)CCC[C@@H]4C)cc3)C(=O)N(C)C(C)C)c3ccc4c(c3)OCO4)ccc2c1
inactive: [2] | [3] | [4] | [8]
active: [1] 15.4 µM | [5] 14.7 µM | [7] 11 µM | [9] 11 µM

COc1cccc([C@H](O)C2CCN(CCc3ccc(F)cc3)CC2)c1OC
active: [4] 100 µM
not listed: [6]
inactive: all other assays above

COc1cc(C(=O)NC2CCN(C)CC2)ccc1Nc1ncc2c(n1)N(C1CCCC1)CC(F)(F)C(=O)N2C
active: [1] 0.933 µM | [2] 0.472 µM | [4] 5.99 µM | [6] 5.06 µM | [8] 0.51 µM
inactive: [3] | [5] | [7] | [9]

Oc1ccc2ccccc2c1
active: [4] 100 µM | [5] 870 nM and 1.98 µM
not listed: [6] | [9]
inactive: all other assays above

CCCC(=O)OCCC(C)C
not listed: [6] | [9] | [10]
inactive: all other assays above

CCCCCCCCOC(=O)c1cc(O)c(O)c(O)c1
not listed: [6] | [9] | [10]
inactive: all other assays above

Cc1ccc(C(C)C)cc1
not listed: [6] | [9]
inactive: all other assays above

O=C1c2ccccc2C(=O)N1CCc1noc(-c2ccc(CN3CCCCCC3)s2)n1
active: [4] 84.5 µM | [7] 56.6 µM
not listed: [6]
inactive: all other assays above

Oc1ccccc1
not listed: [9] | [10]
inactive: all other assays above
